Measurements from PubChem BioAssay AID686978 (National Center for Advancing Translational Sciences (NCATS), 2013).
Hit rate of the full screen: of about 420,000 compounds, about 64,000 (15%) were called active. Not shown: some 27% with an inconclusive outcome. The call rests on the fitted dose curve; in most records, active means well fitted inhibition curve with a large enough effect; inconclusive means small, poorly fitted or top-dose-only effect; inactive means flat fitted curve, though single readings scatter. These entries were drawn from the full list. Where a call stands in place of a potency, no number is given.

Experiment: qHTS for Inhibitors of human tyrosyl-DNA phosphodiesterase 1 (TDP1): qHTS in cells in absence of CPT; further: nearly all actives have a fitted effect of over 55% in size
Conditions: DT40 Tdp1-/- hTDP1 cells, no CPT, ATP luminescence, 48 h; activity change, negative = growth inhibition: at 46.2 µM (top of the series)
Procedure, shortened: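 Growth of hTDP1-complemented DT40 Tdp1-knockout cells is measured by ATP luminescence after at least 48 hr compound exposure at 37 °C, with DMSO substituting for the 20 nM CPT used in the parallel screen.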
Potency means the concentration at half of the fitted maximal effect.

Structure (SMILES)	Potency
C[C@H]1CN([C@@H](C)CO)C(=O)Cc2cc(NS(C)(=O)=O)ccc2O[C@@H]1CN(C)CC1CC1	inactive
Clc1ccc(C[n+]2cc(-c3ccc(Cl)cc3)n3c2CCC3)cc1	5.8 µM (active)
CCOC(=O)CSc1nnc(-c2ccc([N+](=O)[O-])cc2)o1	inactive
Cc1nc2ccc(S(=O)(=O)N(C)CC(=O)NC(C)c3ccccc3)cc2s1 (stereo not drawn)	inactive
CCc1ccnc(NS(=O)(=O)c2ccc3c(c2)OCCO3)c1	inactive
Cc1noc(C)c1-c1nccc(N2CCOCC2)n1	inactive
O=[N+]([O-])c1ccc(NC(=S)N2CCN(c3ccccn3)CC2)cc1	11.6 µM (active)
CC(C)OC(=O)c1cc(NC(=O)C2C3CCC(O3)C2C(=O)O)cc(C(=O)OC(C)C)c1 (stereo not drawn)	inactive
Cc1ccc(S(=O)(=O)c2c[nH]c3ccc(C)cc3c2=O)cc1	inactive
O=C(C1CCCO1)N1CCN(S(=O)(=O)c2ccc(Br)cc2)CC1 (stereo not drawn)	inactive
O=C(COc1ccc([N+](=O)[O-])cc1)Nc1cccc(C(=O)Nc2ccccc2C(=O)O)c1	inactive
CC(=O)N(CC(O)CO)c1c(I)c(C(=O)NCC(O)CO)c(I)c(C(=O)NCC(O)CO)c1I (stereo not drawn)	inactive
CCCOc1ccc(C2c3c(oc4cc(C)c(C)cc4c3=O)C(=O)N2CCCN2CCOCC2)cc1 (stereo not drawn)	inactive
O=C(NCCC1=CCCCC1)c1ccc(Cl)c([N+](=O)[O-])c1	16.4 µM (active)
NC(CSC12CC3CC(CC(C3)C1)C2)C(=O)O (stereo not drawn)	inactive
COc1ccc(NC(=O)c2ccc3oc(=O)c(S(=O)(=O)c4ccc(F)cc4)cc3c2)c(OC)c1	inactive
Cc1cc(=O)[nH]c(=S)[nH]1	inactive
C=CCC1(C#N)C(=S)NC(C)=C(C(=O)OCC)C1c1ccccc1 (stereo not drawn)	29.1 µM (active)
CCOc1ccccc1NC(=O)Nc1cc(OC)ccc1OC	inactive
CCc1ccccc1NC(=O)Cn1c(=O)n(-c2cccc(C)c2)c(=O)c2c1c1cc(OC)ccc1n2C	2.06 µM (active)
Cc1ccccc1N(C(=O)CNC(=O)c1cccs1)C(C(=O)NC1CCCC1)c1ccncc1 (stereo not drawn)	inactive
CCOc1ccc(S(=O)(=O)N(CC(=O)NCCSCc2ccc(C)cc2)c2ccccc2)cc1	inactive
Cc1ccc(N2C(=O)C(NC(=O)c3c(F)cccc3F)(C(F)(F)F)C3=C2CC(C)(C)CC3=O)cc1 (stereo not drawn)	inactive
CCCCSc1nnc(-c2ccc(NC(=O)CC)cc2)n1C	inactive
Cc1c(C(=O)OCC(=O)N2CCCC2=O)oc2ccccc12	inactive
COC(=O)C1=C(C)NC(=O)CC1c1ccccc1OC (stereo not drawn)	inactive
CC(C)C(=O)NCc1cc(-c2ccc(Cl)cc2)no1	inactive
Cc1ccc(C2c3[nH]c4ccccc4c3CCN2C(=O)c2cccc(C)c2)cc1 (stereo not drawn)	18.4 µM (active)
